Compound activity from PubChem BioAssay.
Cruzain inh Det = blocks cruzain activity in presence of Triton detergent; P25779; purified cruzain, Z-FR-AMC fluorescence, 0.01% Triton; Potency, µM, inactives show max response, negative = inhibition, most hits filed as inhibitors; AID 1478; 0.43% of 200,000 active;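 further: plate controls were neutral wells for no effect and buffer without enzyme for full effect; nearly all actives have a fitted effect of over 40% in size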
Target sequence (P25779 123-467 limits assumed): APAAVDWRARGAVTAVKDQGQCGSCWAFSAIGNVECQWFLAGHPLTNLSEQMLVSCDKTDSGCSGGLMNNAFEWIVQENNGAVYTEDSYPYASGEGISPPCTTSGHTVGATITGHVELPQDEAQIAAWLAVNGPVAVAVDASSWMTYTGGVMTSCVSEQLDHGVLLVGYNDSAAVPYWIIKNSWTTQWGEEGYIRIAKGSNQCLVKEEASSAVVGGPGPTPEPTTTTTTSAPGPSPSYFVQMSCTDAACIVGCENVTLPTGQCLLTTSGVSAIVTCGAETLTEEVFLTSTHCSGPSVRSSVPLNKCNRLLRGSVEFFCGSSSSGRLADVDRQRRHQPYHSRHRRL
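Z-FR-AMC hydrolysis (2 uM substrate) by cruzain (1.5 nM) monitored kinetically at ex 360/em 450 nm after 15 min room-temperature compound exposure; 0.01% Triton X-100, pH 5.5, 5 mM DTT.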
Cruzain inh noDet = cruzain (T. cruzi) inhibition without detergent. P25779. purified cruzain, Z-FR-AMC fluorescence, no detergent. Potency, µM, for inactives: max response, negative = inhibition, hits mostly inhibitors. 2.3% of 200,000 active. AID 1476;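 further: plate controls were enzyme without inhibitor for no effect and buffer without enzyme for full effect; nearly all actives have a fitted effect of over 40% in size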
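Purified cruzain at 1.5 nM, pre-incubated 15 min with compound at room temperature in 100 mM sodium acetate pH 5.5, 5 mM DTT, 0.00005% Triton X-100. Reaction started with 2 uM Z-FR-AMC; AMC fluorescence increase over 60 s gives rate.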
* = called active by the depositor; ? = inconclusive. The list is not random: actives were taken first. Their share in the collection is about 2.5%. The call rests on the fitted dose curve; in most records, active means well fitted curve in the direction sought with a large enough effect; inconclusive means small, poorly fitted or top-dose-only effect, or another doubt; inactive means no such curve, though single readings can be large; an effect the other way counts as inactive or inconclusive. Potency means the concentration at half of the fitted maximal effect.

SMILES	Cruzain inh Det	Cruzain inh noDet
CCCNc1nc(N2CCOCC2)nc(N2CCOCC2)n1	3%	4%
C=CCn1c(=O)c2ccccc2n2c(SCC(=O)NCCc3ccccc3)nnc12	0%	-9%
COc1ccc(CCN2C(=O)N(c3ccc(F)cc3)C(=O)C2CC(=O)Nc2ccc(OC)cc2)cc1 (centres undefined)	-7%	18%
Cc1ccc(C2=NC(c3ccc(F)cc3)=Nc3ccc(C)cc3N2)cc1	-1%	25µM*
COC(=O)c1c(N)n(-c2ccc(OC)c(OC)c2)c2nc3ccccc3nc12	-2%	4%
CC1Cc2ccccc2N1C(=O)CSc1nnc(-c2ccccc2Cl)o1 (centres undefined)	-3%	-3%
COc1ccc([N+](=O)[O-])cc1NC(=O)CC(c1ccccc1)c1ccccc1	-3%	25µM*
N#Cc1c(C(F)(F)F)cc(-c2cccs2)nc1SCc1ccc(F)cc1	-1%	8%
c1cc(OCC2CO2)cc(OCC2CO2)c1 (centres undefined)	4%	-6%
CSc1nsc(/C=C/Nc2cccc(Cl)c2)c1C#N	-6%	20µM*
Cc1cc(NC(=O)CSc2nc(-c3ccco3)cc(C(F)(F)F)n2)no1	-4%	20µM*
CCc1cc2c(=O)nc3n(c2s1)Cc1ccccc1/C3=C(/O)c1ccc(F)cc1	-1%	?
Oc1csc(Cc2nc(-c3ccc4ccccc4c3)cs2)n1	-4%	?
Cc1ccc(NS(=O)(=O)c2cccc(C(=O)O)c2)c(C)c1	2%	1%
Cc1ccc(CSC2=Nc3sccc3C3=NC(=O)CN23)cc1	-8%	20µM*
COc1ccc(S(=O)(=O)n2nc(-c3ccco3)nc2NCc2ccc(N(C)C)cc2)cc1	-4%	-14%
CCc1ccc(NC(=O)C(=O)NCC(c2ccc3c(c2)OCO3)N2CCOCC2)cc1 (centres undefined)	1%	-3%
O=C(CCC1N=C2c3ccccc3N=C(SCc3cccc(F)c3)N2C1=O)NCc1cccs1 (centres undefined)	-2%	4%
Cc1ccc(C)c(Nc2nnc(-n3nc(C)cc3C)c3ccccc23)c1	-2%	-6%
Cc1c(C)c2cc(Cl)c(O)c(CN3CCCCC3)c2oc1=O	?	-100%
COc1cc(Cl)cc2c1Sc1ccccc1/C2=C/CCN(C)C	-9%	1%
COc1ccc2oc(=O)c(-c3cn4c(n3)sc3cc(F)ccc34)cc2c1	3%	9%
Cc1ccccc1-c1noc(-c2ccc(NCc3cccnc3)c([N+](=O)[O-])c2)n1	3%	3%
O=C(CNc1ccc2ccccc2c1)N/N=C/c1cc2ccccc2nc1Cl	-14%	25µM*
O=C(/C=C/Nc1ccccc1F)c1ccc(Br)cc1	-3%	?
SMILES	Cruzain inh Det	Cruzain inh noDet
C=C(C(=O)OCC)C(=O)c1ccccc1	-1%	-5%
COc1ccc(-c2nn(-c3ccccc3)cc2/C=N/NC(=O)c2ccc3c(c2)OCO3)cc1	-4%	?
CCOC(=O)c1c(NC(=O)CSc2ncnc3ccccc23)sc(C(C)=O)c1C	-3%	?
Cn1c(=O)[nH]c(=O)c2c1nc(N1CCN(c3cccc(Cl)c3)CC1)n2CCCc1ccccc1	0%	13µM*
O=C(NCCc1ccc(Cl)cc1)c1ccc2c(c1)N(Cc1ccccc1F)C(=O)c1ccccc1S2(=O)=O	1%	?
CCC(C)C(NC(=O)OC(C)(C)C)C(=O)NC(Cc1ccccc1)C(=O)OC (centres undefined)	-3%	-10%
COc1ccc(N(C)S(=O)(=O)c2cccc(C(=O)OC(C(=O)Nc3cc(C)cc(C)c3)c3ccccc3)c2)cc1 (centres undefined)	3%	10µM*
Cc1ccc(-c2cn(-c3cccc(Cl)c3)c(S(=O)(=O)CC(=O)Nc3ccccc3F)n2)cc1	-15%	16µM*
CCOc1ccc(Nc2sc(C(=O)c3cccc(OC)c3)c(N)c2S(=O)(=O)c2ccccc2)cc1	-2%	13µM*
COc1ccc2c(c1)c1c(c(=O)n(CCc3ccccc3)c(=O)n1Cc1ccccc1)n2C	-3%	3%
Cc1nn(C)cc1C1C(C#N)=C(N)N(c2cccnc2)C2=C1C(=O)CCC2 (centres undefined)	-3%	-16%
CCc1ccccc1NC(=O)CSc1nc2c(c(-c3ccco3)c1C#N)CCCC2	-7%	-17%
O=C1C2=C(Nc3ccccc3SC2c2c(F)cccc2Cl)c2ccccc21 (centres undefined)	-4%	-14%
Cc1cc(C)cc(-n2c(C)cc(/C=C3\C(=N)N4N=C(CC(C)C)SC4=NC3=O)c2C)c1	-7%	25µM*
Cc1nc(NC(=O)c2ccc(Cl)cc2)sc1-c1csc(Nc2cccc(F)c2)n1	9%	10µM*
O=C1c2ccccc2C(=O)N1OS(=O)(=O)c1ccccc1	?	7.9µM*
Cc1cccc2c(=O)cc(CSc3ccccc3NC(=O)c3cccc(F)c3)[nH]c12	2%	1%
O=C(Cn1cnc2c(cnn2-c2ccc(Cl)cc2)c1=O)NCCc1ccccc1	-1%	25µM*
Cc1ccc(Nc2sc(C(=O)c3ccccc3)c(N)c2S(=O)(=O)c2ccccc2)c(C)c1	-4%	10µM*
OCCN(CO)CO	3%	0%
COc1ccc(S(=O)(=O)c2c(Nc3c(C)cccc3C)sc(C(=O)c3ccc(F)cc3)c2N)cc1	5%	6.3µM*
COc1cccc(/C=N/NC(=O)c2ccc(OCc3cccc(Br)c3)cc2)c1	0%	?
Cc1ccc(-c2cn3c4c(=O)n(C)c(=O)n(C)c4nc3n2-c2cccc(Cl)c2)cc1	2%	-1%
CCOc1cc(/C=C(/C#N)c2nc3ccccc3[nH]2)ccc1Oc1ccc([N+](=O)[O-])cn1	-4%	-8%
Cc1cccc(C)c1NC(=O)CCSCCc1ccccn1	1%	-3%
SMILES	Cruzain inh Det	Cruzain inh noDet
O=C(O)c1c[nH]c2cc(OCc3ccccc3)ccc2c1=O	4%	5%
COc1ccccc1Nc1nc(-c2sc(NC(=O)c3cccc(Cl)c3)nc2C)cs1	11%	7.9µM*
Cc1cccc(-c2nc(SCCCOc3cc(C)c(Cl)c(C)c3)n3[nH]c(=O)cc3n2)c1	-1%	-1%
Cc1cccc(CS(=O)(=O)Cc2ccc(C(=O)NCc3ccc(F)cc3)o2)c1	1%	-10%
Cc1ccc(OCc2nc3ccccc3n2CC(C)C)cc1	-8%	4%
Nc1nc(SCC(=O)NCc2ccc(F)cc2)[nH]c(=O)c1NC(=O)c1ccc(Cl)cc1	2%	25µM*
CCN(C(=O)c1cc2c(s1)-c1ccccc1OC2)c1cc(Cl)ccc1OC	-6%	-8%
C=CCNC(=S)N/N=C/c1ccc(-c2cc(Cl)ccc2Cl)o1	1%	7.9µM*
Cc1c(/C=C(\C#N)C(=O)Nc2cccc(Cl)c2)c2ccccc2n1Cc1ccccc1	-4%	4µM*
Cc1cc(-c2ccccc2)c(C#N)c(SCC(N)=O)n1	0%	-5%
Cc1cc(C)nc(Nc2nc3ccccc3[nH]2)n1	-21%	-20%
COc1ccccc1OC(C)C(=O)Nc1cccc(-c2nc3ccccc3o2)c1 (centres undefined)	0%	-11%
CC(C)CC(C(=O)Nc1oc(-c2ccccc2)c(-c2ccccc2)c1C#N)N1C(=O)c2ccccc2C1=O (centres undefined)	-3%	3.2µM*
COc1ccc(/C=N/NC(=O)c2ccccc2Cl)cc1CSc1nc2ccccc2s1	-8%	16µM*
COc1cc(/C=N/NC(N)=O)cc(Br)c1OCc1ccccc1C	3%	20µM*
COc1ccc(-c2nc(=S)c3c([nH]2)Oc2ccc(C)cc2C3)cc1O	0%	10µM*
